Experimental findings from PMC7862700, “An all-to-all approach to the identification of sequence-specific readers for epigenetic DNA modifications on cytosine” are described below.

What all share (test): DAPPL (digital affinity profiling via proximity ligation, sequencing); 10 mM Tris-HCl pH 7.5, 50 mM NaCl, 1 mM DTT, 4% glycerol, room temperature, 30 min; GST-TFs on glutathione beads, 16-mer random dsDNA library, 0.1% formaldehyde crosslink after washing; high values mean tight binding
Common to all, as to settings: protein: recombinant; tags: N-terminal GST; dsDNA, one strand shown

The target of one experiment is T1, ELK4 (Homo sapiens, UniProt P28324-2 1-405).
T1 sequence: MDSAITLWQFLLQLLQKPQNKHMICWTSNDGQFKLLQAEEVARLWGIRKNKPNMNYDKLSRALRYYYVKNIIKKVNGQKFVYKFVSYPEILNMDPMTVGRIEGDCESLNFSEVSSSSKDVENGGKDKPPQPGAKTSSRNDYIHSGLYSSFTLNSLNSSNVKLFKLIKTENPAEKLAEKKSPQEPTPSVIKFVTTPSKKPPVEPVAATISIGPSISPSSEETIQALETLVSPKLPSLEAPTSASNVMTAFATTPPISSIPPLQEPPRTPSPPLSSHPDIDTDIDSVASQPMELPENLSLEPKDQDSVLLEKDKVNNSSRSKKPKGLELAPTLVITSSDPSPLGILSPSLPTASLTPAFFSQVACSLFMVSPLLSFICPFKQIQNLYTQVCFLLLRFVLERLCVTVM
An outline of the steps: (§1)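 GST fusions of human transcription factors were expressed in yeast and captured with glutathione beads. Once given DNA barcodes and pooled alongside a tag-only sample, they were incubated for 30 min at room temperature with 200 nmole of a random double-stranded 16-mer DNA library in Tris/NaCl/DTT/glycerol buffer, then washed, crosslinked (0.1% formaldehyde), proximity-ligated, PCR-amplified and sequenced on an Illumina NextSeq500. The binding signal of each hexamer is its read frequency for a factor divided by its frequency for the tag-only sample.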

The next experiment deals with T2, ETV2 (Homo sapiens, UniProt O00321 1-342).
T2 sequence: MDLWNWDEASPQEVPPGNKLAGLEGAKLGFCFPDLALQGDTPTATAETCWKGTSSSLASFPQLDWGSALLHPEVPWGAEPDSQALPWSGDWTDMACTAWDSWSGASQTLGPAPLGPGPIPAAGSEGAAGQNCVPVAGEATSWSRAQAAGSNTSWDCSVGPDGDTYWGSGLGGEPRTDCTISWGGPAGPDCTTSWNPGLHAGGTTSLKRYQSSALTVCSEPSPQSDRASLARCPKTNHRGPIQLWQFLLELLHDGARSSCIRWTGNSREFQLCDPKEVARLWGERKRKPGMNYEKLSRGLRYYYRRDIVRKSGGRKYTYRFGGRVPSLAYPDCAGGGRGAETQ
The gist of the method:
as §1

For another experiment, the target named is T3, ELF3 (Homo sapiens, UniProt P78545 1-371).
T3 sequence: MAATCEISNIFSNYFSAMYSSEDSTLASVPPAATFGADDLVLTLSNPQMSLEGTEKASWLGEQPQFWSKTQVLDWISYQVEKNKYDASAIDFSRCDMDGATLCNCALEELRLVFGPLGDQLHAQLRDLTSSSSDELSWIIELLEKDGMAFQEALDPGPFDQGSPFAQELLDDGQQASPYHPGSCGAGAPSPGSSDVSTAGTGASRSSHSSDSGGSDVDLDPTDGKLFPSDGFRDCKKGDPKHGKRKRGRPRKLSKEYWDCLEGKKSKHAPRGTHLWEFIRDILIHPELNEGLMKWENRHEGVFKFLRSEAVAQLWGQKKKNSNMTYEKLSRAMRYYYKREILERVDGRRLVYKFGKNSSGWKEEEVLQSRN
The gist of the method: as §1

The target of a further experiment is ETV1 (Homo sapiens, UniProt P50549 1-477). An outline of the steps:
as §1

The target in another experiment is T4, ERF (Homo sapiens, UniProt P50548 1-548).
T4 sequence: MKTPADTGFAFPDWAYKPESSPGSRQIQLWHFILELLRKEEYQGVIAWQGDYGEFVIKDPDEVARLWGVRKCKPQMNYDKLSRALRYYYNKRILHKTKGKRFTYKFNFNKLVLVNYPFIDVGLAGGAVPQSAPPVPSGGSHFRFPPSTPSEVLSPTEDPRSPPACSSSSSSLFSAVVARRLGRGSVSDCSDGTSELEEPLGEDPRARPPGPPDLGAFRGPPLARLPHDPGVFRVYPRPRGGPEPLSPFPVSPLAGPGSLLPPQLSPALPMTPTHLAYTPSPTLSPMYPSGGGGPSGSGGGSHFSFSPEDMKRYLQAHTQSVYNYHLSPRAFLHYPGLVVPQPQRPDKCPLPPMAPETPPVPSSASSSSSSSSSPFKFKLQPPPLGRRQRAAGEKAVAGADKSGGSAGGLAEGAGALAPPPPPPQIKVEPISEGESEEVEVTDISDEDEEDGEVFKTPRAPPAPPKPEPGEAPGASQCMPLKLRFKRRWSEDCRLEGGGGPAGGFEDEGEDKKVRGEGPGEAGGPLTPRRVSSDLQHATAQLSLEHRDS
An outline of the steps:
as §1

The next experiment concerns the target T5, ETV3L (Homo sapiens, UniProt Q6ZN32 1-361).
T5 sequence: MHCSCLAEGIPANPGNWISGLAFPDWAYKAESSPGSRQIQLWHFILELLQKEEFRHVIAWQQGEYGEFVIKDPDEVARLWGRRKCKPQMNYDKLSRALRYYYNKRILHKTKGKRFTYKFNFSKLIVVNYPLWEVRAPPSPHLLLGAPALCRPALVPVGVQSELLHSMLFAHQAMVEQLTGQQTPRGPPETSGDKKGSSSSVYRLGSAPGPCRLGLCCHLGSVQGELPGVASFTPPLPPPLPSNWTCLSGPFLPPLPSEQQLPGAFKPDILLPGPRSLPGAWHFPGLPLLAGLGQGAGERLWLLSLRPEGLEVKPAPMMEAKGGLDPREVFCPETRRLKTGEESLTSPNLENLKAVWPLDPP
An outline of the steps: as §1

Another experiment concerns the target T6, ETS2 (Homo sapiens, UniProt P15036 1-469).
T6 sequence: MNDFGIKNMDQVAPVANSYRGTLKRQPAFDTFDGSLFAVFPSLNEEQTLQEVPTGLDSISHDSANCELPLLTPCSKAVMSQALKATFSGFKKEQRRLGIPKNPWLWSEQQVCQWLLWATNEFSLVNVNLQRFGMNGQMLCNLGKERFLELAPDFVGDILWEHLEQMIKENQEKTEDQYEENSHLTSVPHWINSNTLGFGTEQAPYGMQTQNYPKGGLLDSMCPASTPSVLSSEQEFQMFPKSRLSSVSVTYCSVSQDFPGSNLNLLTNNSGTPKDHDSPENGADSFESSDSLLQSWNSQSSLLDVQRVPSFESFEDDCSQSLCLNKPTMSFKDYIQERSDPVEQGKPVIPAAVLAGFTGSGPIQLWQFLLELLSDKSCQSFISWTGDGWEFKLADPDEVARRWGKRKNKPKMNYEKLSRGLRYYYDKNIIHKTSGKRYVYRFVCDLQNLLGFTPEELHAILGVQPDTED
The gist of the method: as §1

The target in a further experiment is T7, ETV7 (Homo sapiens, UniProt Q9Y603 1-341).
T7 sequence: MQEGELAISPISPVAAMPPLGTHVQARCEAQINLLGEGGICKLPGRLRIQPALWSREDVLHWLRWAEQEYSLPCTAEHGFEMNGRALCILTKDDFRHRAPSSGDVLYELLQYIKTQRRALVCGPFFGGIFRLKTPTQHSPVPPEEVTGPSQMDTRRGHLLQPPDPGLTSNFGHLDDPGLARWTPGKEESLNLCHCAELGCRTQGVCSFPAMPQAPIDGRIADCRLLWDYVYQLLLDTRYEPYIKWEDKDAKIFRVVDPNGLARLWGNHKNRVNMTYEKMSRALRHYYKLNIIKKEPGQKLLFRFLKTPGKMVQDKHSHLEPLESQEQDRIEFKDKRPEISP
An outline of the steps: as §1

The target of the next experiment is T8, ETV3 (Homo sapiens, UniProt P41162-2 1-143).
T8 sequence: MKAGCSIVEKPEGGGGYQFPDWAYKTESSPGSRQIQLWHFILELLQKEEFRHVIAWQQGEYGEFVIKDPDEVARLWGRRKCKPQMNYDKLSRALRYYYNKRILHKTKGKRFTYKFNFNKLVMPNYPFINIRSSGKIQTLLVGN
An outline of the steps:
as §1

For another experiment, the target named is ETV6 (Homo sapiens, UniProt P41212 1-452). An outline of the steps: as §1
Sequence of ETV6 (P41212 whole entry): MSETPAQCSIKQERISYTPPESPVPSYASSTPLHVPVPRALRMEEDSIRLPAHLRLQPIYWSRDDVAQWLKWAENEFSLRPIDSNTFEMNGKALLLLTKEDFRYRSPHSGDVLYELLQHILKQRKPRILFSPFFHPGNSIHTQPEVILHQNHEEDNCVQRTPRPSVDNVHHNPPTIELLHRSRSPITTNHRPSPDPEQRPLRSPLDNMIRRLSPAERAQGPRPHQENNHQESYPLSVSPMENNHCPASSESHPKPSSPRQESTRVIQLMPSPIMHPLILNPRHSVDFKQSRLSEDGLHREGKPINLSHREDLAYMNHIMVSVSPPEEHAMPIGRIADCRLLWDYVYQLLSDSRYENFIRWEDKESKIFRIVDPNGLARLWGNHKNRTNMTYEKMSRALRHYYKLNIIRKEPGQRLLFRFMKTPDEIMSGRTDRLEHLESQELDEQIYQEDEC

Sequence of ETV1 (P50549 whole entry): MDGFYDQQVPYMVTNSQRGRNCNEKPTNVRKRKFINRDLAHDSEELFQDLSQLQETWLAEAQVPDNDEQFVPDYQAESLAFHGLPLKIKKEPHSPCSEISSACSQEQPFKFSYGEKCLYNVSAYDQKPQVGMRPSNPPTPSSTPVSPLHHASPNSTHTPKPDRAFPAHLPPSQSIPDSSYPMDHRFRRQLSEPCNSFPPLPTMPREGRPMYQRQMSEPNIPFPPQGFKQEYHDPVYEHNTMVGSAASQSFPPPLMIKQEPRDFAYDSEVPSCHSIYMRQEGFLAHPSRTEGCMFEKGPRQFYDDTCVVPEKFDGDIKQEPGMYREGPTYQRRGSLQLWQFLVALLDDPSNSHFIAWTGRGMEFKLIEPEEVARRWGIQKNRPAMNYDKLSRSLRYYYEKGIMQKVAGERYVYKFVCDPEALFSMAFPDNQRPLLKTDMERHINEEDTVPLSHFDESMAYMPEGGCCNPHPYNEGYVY

As to TCAAGT, the binding signal in the experiment with ELK4 was 1.19 fold enrichment (6-mer frequency, TF over GST control); in the experiment with ETV2, 1.06 fold enrichment (6-mer frequency, TF over GST control); with ELF3, 1.13 fold enrichment (6-mer frequency, TF over GST control); in the experiment with ETV1, 1.15 fold enrichment (6-mer frequency, TF over GST control); with ERF it was 1.06 fold enrichment (6-mer frequency, TF over GST control); in the experiment with ETV3L, 1.12 fold enrichment (6-mer frequency, TF over GST control). For the same sequence, the binding signal in the experiment with ETS2 is 1.09 fold enrichment (6-mer frequency, TF over GST control); with ETV7, 1.03 fold enrichment (6-mer frequency, TF over GST control); with ETV3, 1.1 fold enrichment (6-mer frequency, TF over GST control); with ETV6, 1.07 fold enrichment (6-mer frequency, TF over GST control).
